# In all, about 360,000 compounds went through this assay and about 11,000 (3.1%) were called active. Roughly 2% stayed inconclusive and do not appear here. Rule as the data show it: active = fluorescence intensity above about 16000; inconclusive = no clear call, values can overlap the other calls; inactive = below that. What follows is part of a selection rich in actives, with near analogues and random picks from the rest.
# Assay: compound fluorescence in toxin protease inhibitor counterscreen, primary screen, artefact control for toxin protease inhibitor project, biochemical, multiplex microsphere, HTS (AID 624483)
# Conditions: compound autofluorescence counterscreen, microsphere flow cytometry; stronger effect = higher value
row,SMILES,fluorescence intensity
1,CCN(CC)C(=O)CSc1nnc(-c2ccc(S(=O)(=O)NCc3ccccc3Cl)cc2)o1,16600 (active)
2,COc1ccccc1CNC(=O)c1cc(-c2cc(F)ccc2OC)n[nH]1,3700 (inactive)
3,O=C(Nc1ccccc1-c1ccccc1)c1cccs1,4880 (inactive)
4,CN(C)C(CNC(=O)c1cccc(S(=O)(=O)N2CCc3ccccc3C2)c1)c1ccccc1 (stereo not given),4070 (inactive)
5,O=C(NCC(c1cccs1)N1CCOCC1)c1cc(-c2ccccn2)nc2ccccc12 (stereo not given),4740 (inactive)
6,Fc1cnc(N2CCOCC2)nc1NCc1ccccc1,19200 (active)
7,COC(=O)[C@@]1(Cc2ccc(F)cc2)[C@H]2c3cc(C(=O)N4CCCC4)n(C[C@H](O)CO)c3C[C@H]2CN1C(=O)c1ccccc1,4320 (inactive)
8,C=CCn1c2c(c3ccccc31)CCC2,6080 (inactive)
9,O=C(Oc1ccc(-c2nc(-c3ccccn3)no2)cc1)c1ccccc1,3190 (inactive)
10,CC1(C(=O)NS(=O)(=O)c2ccccc2Cl)CCN1C(=O)c1cccc(F)c1 (stereo not given),2940 (inactive)
11,COCc1[nH]nc2c1C(C1C=CCCC1)C(C#N)=C(N)O2 (stereo not given),11600 (inactive)
12,N#CCCN(C(=O)Nc1ccc(Cl)c(Cl)c1)C1CCCCC1,2920 (inactive)
13,CCCCN(C=O)c1c(CC)nc2c(OCc3ccccc3C(=O)OC)cccn12,4040 (inactive)
14,CCC(C(=O)Nc1ncccn1)(C(F)(F)F)C(F)(F)F,3150 (inactive)
15,CC(=O)Nc1ccc(NC(=O)CCCNC(=O)c2ccc(Cl)cc2)cc1,5820 (inactive)
16,CCc1nc2c(OCC(N)=O)cccn2c1N(C)C(=O)c1ccc(OC)cc1,3440 (inactive)
17,CC1(C(=O)NS(=O)(=O)c2ccccc2)CCN1C(=O)c1ccccc1 (stereo not given),3830 (inactive)
18,CC(C)(C)C(=O)c1c(N)[nH]c(C(=O)c2ccccc2)c1-c1ccc(F)cc1,4830 (inactive)
19,O=C(CC(NCCN1CCOCC1)C(=O)O)Nc1cccc(Cl)c1 (stereo not given),3410 (inactive)
20,Cc1[nH]c2ccccc2c1C(=O)CN1CC(C)CC(C)C1 (stereo not given),4370 (inactive)
21,O=C(N1CCOCC1)N(Cc1ccccc1)c1ccccn1,3710 (inactive)
22,O=C(Cc1ccc(-n2c(=O)c3sccc3n(Cc3ccc(F)cc3)c2=O)cc1)NCc1ccco1,5860 (inactive)
23,CC1(Oc2ccccc2-c2ccno2)CCN(Cc2ccc(-c3ccccc3)o2)C1 (stereo not given),3970 (inactive)
24,O=C(NCc1cccnc1)c1cc(C2CCCCN2C(=O)CCc2ccccc2)on1 (stereo not given),3910 (inactive)

row,SMILES,fluorescence intensity
1,Cc1ccc(CCN2CC(C(=O)NCCc3ccccc3)CC2=O)cc1 (stereo not given),5840 (inactive)
2,Cn1c(Nc2ccc(F)cc2)nc2cc(-c3ccsc3)sc2c1=O,3640 (inactive)
3,CCOC(=O)c1cnc(SCC(=O)NCc2ccco2)nc1N,9800 (inactive)
4,Cc1cccc(C)c1NC(=O)CN1C(=O)C(C)Oc2ccccc21 (stereo not given),4620 (inactive)
5,CC(=O)Nc1cccc(-c2ccnc3c2CC(C)(C(=O)NCc2ccccc2)O3)c1 (stereo not given),3920 (inactive)
6,CCc1cc2cc(OC)ccc2nc1SCC(=O)Nc1cc(OC)c(OC)cc1C(=O)O,4520 (inactive)
7,O=S(=O)(NC1CC2CCC1C2)c1ccc(Cl)cc1 (stereo not given),3140 (inactive)
8,Cc1ccc(-c2noc(CSc3nnc(-c4cccs4)n3C)n2)cc1,9700 (inactive)
9,Cc1ccc(C(C)C)c(OCc2nnc(SCC(=O)Nc3nccs3)n2C)c1,17800 (active)
10,CC(=O)c1cccc(-c2cnc3c(NC=O)cc(-c4ccc(N(C)C)cc4)cn23)c1,3260 (inactive)
11,CCCCCC(=O)Nc1ccc(-c2cn3cccnc3n2)cc1,4250 (inactive)
12,O=C(CSCc1ccccc1Cl)NNC(=O)c1ccccc1,18500 (active)
13,Cc1cc(C)cc(NS(=O)(=O)Cc2ccccc2)c1,3320 (inactive)
14,C#CCN(C[C@H]1[C@H](OC(=O)NC2CCCC2)[C@H](OC(=O)NC2CCCC2)C[C@H]2C(=O)N(c3ccccc3)C(=O)[C@@H]12)S(=O)(=O)c1ccc(C)cc1,3750 (inactive)
15,CCCc1nnc(SCC(=O)Nc2ccc(C(=O)OCC)cc2)o1,3670 (inactive)
16,O=C(CSc1ncccn1)NC(=O)NCc1ccccc1,10500 (inactive)
17,COC(=O)c1cc(C)sc1NC(=O)CC1Nc2ccccc2NC1=O (stereo not given),4220 (inactive)
18,CCCc1[nH]nc2c1C(c1ccc(OC(=O)c3ccco3)cc1)C(C#N)=C(N)O2 (stereo not given),17200 (active)
19,COc1cccc(C(O)c2nc(-c3ccc(C)c(C)c3)cs2)c1 (stereo not given),3830 (inactive)
20,COc1ccc(C)cc1S(=O)(=O)NCCc1ccccc1,11800 (inactive)
21,COc1ccc(NC(=O)C(Br)C(C)C)cc1 (stereo not given),3200 (inactive)
22,CC(=O)c1ccc(-c2cnc3c(NC=O)cc(-c4cccc(NS(C)(=O)=O)c4)cn23)cc1,4010 (inactive)
23,O=C(COc1ccc(Cl)cc1Cl)N/N=C/c1ccccn1,5790 (inactive)
24,CCOC(=O)C1(C(F)(F)F)N=C(N(C)C)OC(N(C)C)=N1,2190 (inactive)

row,SMILES,fluorescence intensity
1,COc1ccc(-c2cc3nc(C)c(CCC(=O)NC(C)CCc4ccco4)c(C)n3n2)c(OC)c1 (stereo not given),3850 (inactive)
2,Cc1ccc(NC(=O)CCNS(=O)(=O)c2ccc3c(c2)oc(=O)n3C)cc1C,22000 (active)
3,C[N+](C)(C)CCNC(=O)c1c[nH]c2ccccc12,5520 (inactive)
4,CC(C)c1ccc(NC(=O)COC(=O)c2ccc(CN3CCCC3=O)cc2)cc1,3760 (inactive)
5,CN(C)Cc1c(O)ccc2occ(C(O)c3ccccc3)c12 (stereo not given),2380 (inactive)
6,CNC[C@H]1OCc2cnnn2CCCC(=O)N([C@H](C)CO)C[C@@H]1C,4160 (inactive)
7,O=CN1CCN(C(=O)c2ccc3c(c2)OCO3)CC1,6220 (inactive)
8,COc1ccc(Cl)cc1-c1cc(C(=O)Nc2cc(OC)c(OC)c(OC)c2)[nH]n1,3880 (inactive)
9,CC(=O)c1nn(-c2ccccc2)c(=Nc2ccccc2)cc1C,4100 (inactive)
10,COC(=O)c1ccccc1NC(=O)C1CCN(S(=O)(=O)c2cc(OC)ccc2OC)CC1,16400 (active)
11,Cn1c(=O)cc(OCCCC(=O)N2CCN(Cc3ccc4c(c3)OCO4)CC2)c2ccccc21,9010 (inactive)
12,CCN(CC(=O)NCCc1ccccc1)S(=O)(=O)c1ccc(C)cc1,2180 (inactive)
13,Cc1ccc2oc(C(=O)N3CCN(C)C[C@@H]3C(C)C)c(C)c2c1,3260 (inactive)
14,Cc1ccc(/C=N/NC(=O)c2sccc2OCc2ccc(F)cc2)cc1,3080 (inactive)
15,O=C(NC1CCN(C(=S)Nc2ccc(Cl)cc2)CC1)C1CCCCC1,3100 (inactive)
16,Nc1ncnc2c1ncn2[C@@H]1O[C@H](C(=O)NS(=O)(=O)c2c(Cl)nc3sccn23)[C@@H](O)[C@H]1O,3980 (inactive)
17,CC1(C(=O)NCC2CCOCC2)Cc2c(-c3cccc(C(N)=O)c3)ccnc2O1 (stereo not given),4060 (inactive)
18,Cc1ccc(C)c(N2C(=O)CS/C2=N\NC(=O)c2ccccc2Cl)c1,9520 (inactive)
19,CC(=O)Nc1ccc(S(=O)(=O)NCCc2ccccc2)cc1,11200 (inactive)
20,O=C(C1CC(=O)N(C2CCCC2)C1)N1CCC2(CC1)OCCO2 (stereo not given),21300 (active)
21,COC(=O)c1ccc2nc(-c3cccc(Br)c3)c(Cc3ccccc3C(F)(F)F)n2c1,5960 (inactive)
22,Cn1nc(C(F)(F)F)c(C(=O)Nc2cccc(C(F)(F)F)c2)c1SCc1ccc(Cl)cc1,18600 (active)
23,CCN(Cc1cc2cc(C)ccc2[nH]c1=O)S(=O)(=O)c1ccccc1,16600 (active)
24,O=C(N1CCOCC1)N1CCOCC1,21400 (active)

row,SMILES,fluorescence intensity
1,COc1ccc(NC(=O)CSc2nc(NS(=O)(=O)c3ccc(C)cc3)cc(=O)[nH]2)cc1,19100 (active)
2,NNC(=O)c1ccc(COCC(F)(F)C(F)F)cc1,4020 (inactive)
3,CC1(C)C(=O)C2(CCCCC2)C(=O)OC1c1cccs1 (stereo not given),20700 (active)
4,CCOC(=O)N1CCN(C(=O)C[C@@H]2C[C@@]3(C(=O)OC)CCCCC=C3N(CCC3=CCCCC3)C2=O)CC1,5780 (inactive)
5,S=C1SCN(CCN2CCOCC2)CN1Cc1ccccc1,24500 (active)
6,Cc1ccc(CN2C(=O)N/C(=C/c3cc(C)n(-c4ccccn4)c3C)C2=O)cc1,9250 (inactive)
7,Cc1oc(-c2ccccc2F)nc1CS(=O)CC(=O)NCCN1CCCCC1C (stereo not given),5840 (inactive)
8,Cc1noc(NS(=O)(=O)c2ccc(N3CC(O)=C(c4ccccc4)C3=N)cc2)c1C,2440 (inactive)
9,Cc1c(C(=O)NCc2ccc(C#N)cc2)sc(=O)n1Cc1ccc(C(=O)N(C)C)cc1,4330 (inactive)
10,Cc1cc(C)n2c(Nc3c(C)cccc3C)c(CCc3ccccc3)nc2n1,5430 (inactive)
11,CCOc1ccc(-c2noc(CCC(=O)NC3CCCC3)n2)cc1OC,4230 (inactive)
12,O=C(N1CCCCC1)N1CCN(C(=O)N2CCCCC2)CC1,3210 (inactive)
13,C=CCC[C@@H](CCCCC)OC(=O)/C=C/[C@@H](O)[C@H](O)C[C@H](O)CC=C,6190 (inactive)
14,CC(=O)Nc1cccc(-c2cc3nc(NCc4cccnc4)n(C)c(=O)c3s2)c1,3710 (inactive)
15,CC1OC2C(OC1C)N(S(C)(=O)=O)CCN2S(C)(=O)=O (stereo not given),15900 (inactive)
16,COc1ccc(-c2ccc(C(=O)NC(C)C)c3occc23)c(C)c1,3110 (inactive)
17,CC1(Cc2cccc(C#N)c2)C(=O)Nc2ccc(-c3cccc(C(F)(F)F)c3)cc21 (stereo not given),2910 (inactive)
18,COC(=O)[C@]1(Cc2ccccc2)N[C@H](CN(C)S(=O)(=O)c2ccc(F)cc2)[C@@H]2C(=O)N(Cc3ccccc3)C(=O)[C@@H]21,2850 (inactive)
19,CCCCn1c(SCC(=O)NCC2CCCO2)nc2ccc(N3CCOCC3)cc2c1=O (stereo not given),21100 (active)
20,CS(=O)(=O)N1CCN(c2ccc(C(=O)NC3C4CC5CC(C4)CC3C5)cc2[N+](=O)[O-])CC1 (stereo not given),17000 (active)
21,Cc1ccccc1S(=O)(=O)NC(=O)C1(C)CCN1C(=O)C1(c2ccc(Cl)cc2)CC1 (stereo not given),4140 (inactive)
22,O=C(/C=C/NNC(=O)c1cccc(Br)c1)c1ccccc1,3590 (inactive)
23,CC1(C(=O)NS(=O)(=O)c2cccc(OC(F)F)c2)CCN1C(=O)C1CC1 (stereo not given),3660 (inactive)

# — PubChem BioAssay AID624483 (NMMLSC, 2012)
